Assay outcomes from PubChem.
This is a sample that favours compounds with a hit; in the whole collection about 2.9% have one here.
MITF TRPM1 HTS: activators of MITF-driven TRPM1 promoter reporter, primary screen, cell-based, SK-MEL-5, luciferase, single point | SK-MEL-5 TRPM1-promoter luciferase, 24 h; % of positive control, neutral wells = 0 | activation, % at 12.5 µM | 0.75% of 300,000 active | AID 588334, 2011;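 active = mean activation of at least 80% with every replicate also reaching 80%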;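 note: 0% = neutral control wells and 100% = parthenolide positive control wells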
Wnt bcat act: Wnt/beta-catenin pathway activators, primary screen, cell-based, plate reader, single point; activation, % at 9.35 µM; AID 743398, 2014; Wnt/beta-catenin reporter cell assay, activator; 1.2% of 300,000 active; in the data active = activation above about 30%, passing the limit was not always enough;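 note: 0% = neutral control wells and 100% = positive control wells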
TRPM1 prom inh: inhibitors of MITF-dependent TRPM1 promoter reporter, primary screen, cell-based, SK-MEL-5, single point, luciferase; SK-MEL-5 TRPM1 promoter luciferase, 24 h; inhibition, % at 12.5 µM; 0.83% of 330,000 active; AID 488899, 2010;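 active = mean inhibition across replicates of 60% or more, whatever share of single replicates reaches that level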
PfHsp90 set2: growth inhibition of PfHsp90-expressing yeast, primary screen, antimalarial PfHsp90 inhibitor project, S. cerevisiae, BacTiter-Glo luminescence, single point, set 2 | BacTiter-Glo ATP, 48 h; yeast lacking PDR1 and PDR3 efflux regulators | inhibition, % at 9.4 µM | 0.32% of 310,000 active;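 active = every replicate shows inhibition above about 80%, whatever the replicate mean, limit read from the data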;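 note: 0% = DMSO neutral controls and 100% = 20 µM radicicol positive controls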
NSD2 HMT inh: NSD2 histone methyltransferase inhibitors, primary screen, biochemical, AlphaScreen, single concentration, set 2; NSD2 peptide methylation, 120 min; 0.54% of 310,000 active; inhibition, % at 12.5 µM; Histone-lysine N-methyltransferase NSD2 (Homo sapiens), O96028; in the data active = inhibition above about 50%
Target sequence (O96028 whole entry, looked up): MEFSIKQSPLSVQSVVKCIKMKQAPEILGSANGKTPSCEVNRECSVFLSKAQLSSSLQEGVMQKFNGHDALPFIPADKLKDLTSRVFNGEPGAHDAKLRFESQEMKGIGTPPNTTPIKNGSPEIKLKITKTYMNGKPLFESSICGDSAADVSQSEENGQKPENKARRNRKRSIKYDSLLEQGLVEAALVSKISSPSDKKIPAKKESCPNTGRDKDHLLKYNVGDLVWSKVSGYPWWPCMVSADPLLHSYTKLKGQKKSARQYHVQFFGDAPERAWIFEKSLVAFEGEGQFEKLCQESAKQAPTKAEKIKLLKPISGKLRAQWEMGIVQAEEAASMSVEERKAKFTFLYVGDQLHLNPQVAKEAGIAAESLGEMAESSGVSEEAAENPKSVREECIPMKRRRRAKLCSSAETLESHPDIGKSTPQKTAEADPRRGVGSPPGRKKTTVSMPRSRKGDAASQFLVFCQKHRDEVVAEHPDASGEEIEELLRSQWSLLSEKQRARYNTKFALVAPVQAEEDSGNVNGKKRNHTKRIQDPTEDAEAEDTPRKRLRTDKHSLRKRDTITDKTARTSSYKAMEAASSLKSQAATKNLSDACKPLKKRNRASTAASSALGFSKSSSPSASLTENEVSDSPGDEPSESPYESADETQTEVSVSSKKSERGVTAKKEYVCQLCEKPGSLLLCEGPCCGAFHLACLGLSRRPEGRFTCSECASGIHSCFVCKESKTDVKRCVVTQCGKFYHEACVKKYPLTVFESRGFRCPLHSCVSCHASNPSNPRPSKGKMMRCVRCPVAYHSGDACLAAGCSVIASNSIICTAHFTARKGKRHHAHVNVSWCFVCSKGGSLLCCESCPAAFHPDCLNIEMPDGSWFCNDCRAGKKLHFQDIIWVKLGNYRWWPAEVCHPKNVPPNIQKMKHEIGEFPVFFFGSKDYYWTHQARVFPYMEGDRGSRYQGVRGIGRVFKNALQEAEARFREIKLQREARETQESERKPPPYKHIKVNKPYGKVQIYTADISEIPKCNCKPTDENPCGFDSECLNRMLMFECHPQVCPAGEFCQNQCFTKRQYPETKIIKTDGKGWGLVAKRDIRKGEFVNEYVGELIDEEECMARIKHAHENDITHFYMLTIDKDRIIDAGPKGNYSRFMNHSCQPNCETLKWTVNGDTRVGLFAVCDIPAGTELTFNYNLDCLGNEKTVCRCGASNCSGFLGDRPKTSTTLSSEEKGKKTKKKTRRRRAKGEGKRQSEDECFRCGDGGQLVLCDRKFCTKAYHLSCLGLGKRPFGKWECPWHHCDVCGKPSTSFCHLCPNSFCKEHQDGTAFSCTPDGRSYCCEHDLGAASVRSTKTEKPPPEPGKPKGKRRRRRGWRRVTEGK
Glyco luc inh: increase of ERlucT glycosylation luciferase signal, primary screen, N-linked glycosylation inhibitor project, D54 ERlucT cells, luminescence, set 2; D54 ERlucT glycosylation luciferase reporter, 24 h; percent of 100 nM tunicamycin response; AID 588692, 2011; reporter increase, % at 12.5 µM; 0.23% of 360,000 active;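 active = mean luciferase reporter signal, scaled so untreated is 0 and the glycosylation-blocking control 100, at or above a set limit in every replicate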;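 note: luciferase carries N-glycosylation sites so blocking glycosylation raises the light; 0% = median of neutral control wells and 100% = median of 100 nM tunicamycin wells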
* = called active by the depositor; ? = inconclusive; · = not tested or not shown.

SMILES | MITF TRPM1 HTS | Wnt bcat act | TRPM1 prom inh | PfHsp90 set2 | NSD2 HMT inh | Glyco luc inh
COc1cccc(C(=O)OCC(=O)c2c[nH]c3ccccc23)c1OC | 53 | 5 | -51 | -10 | · | 0
CC(=O)C1=C(O)C(=O)N(Cc2cccnc2)C1c1ccc(O)cc1 (stereo unspecified) | -5 | 0 | 6 | 14 | -4 | 0
O=C(Nc1ccon1)c1ccc(OC2CCCC2)cc1 | ? | 46* | -78 | 26 | -3 | -10
Oc1cc(NCc2cccnc2)ccc1-c1nc2ccccc2o1 | · | 86* | -60 | · | 0 | 11
COc1cc(NC(=O)c2ccc([N+](=O)[O-])o2)ccc1NC(=O)c1ccco1 | -84 | 6 | 84* | 11 | 1 | 21
CN(C)CCCN(C(=O)c1ccc(S(=O)(=O)N(C)Cc2ccccc2)cc1)c1nc2cc3c(cc2s1)OCO3 | -85 | 0 | 85* | -30 | 1 | ·
O=C(Nc1cccc(Cl)c1N1CCOCC1)c1ccco1 | 12 | -3 | -11 | -13 | -6 | 0
Cc1c(C(=O)Nc2ccccc2F)cnn1-c1ccccc1 | 88* | 10 | -82 | 10 | -4 | -11
Cc1c(C(=O)/C=C/N(C)C)nnn1-c1ccc(F)c(Cl)c1 | · | 22 | · | · | 0 | -1
NS(=O)(=O)c1ccc(CCNC(=O)CSc2nc3ccsc3c(=O)n2Cc2ccccn2)cc1 | · | 36* | · | · | -1 | 0
Cc1ccc2nc(SCC(=O)c3ccc(O)cc3O)[nH]c2c1 | 54 | 41* | -53 | -48 | -2 | 1
Brc1ccc(/C=N/Nc2nc3ccccc3o2)cc1 | 99* | 47* | -92 | 15 | 1 | -1
Cc1ccc(-c2ccc(/C=N/N=C3/NC(=O)C(CC(=O)O)S3)o2)c([N+](=O)[O-])c1 (stereo unspecified) | · | · | 10 | 20 | 5 | 4
COc1cc(N)ccc1Nc1c2ccccc2nc2ccccc12 | · | · | · | · | -5 | 20
COCCOC(=O)c1[nH]c2c(c1C)C(=O)C(C(=O)OC)C(C)C2 (stereo unspecified) | 73 | 7 | -72 | 1 | · | -2
COc1ccc(/C=N/Nc2nc3ccccc3o2)cc1O | -13 | 62* | 17 | 4 | 3 | -14
Cn1c2ccccc2c(=O)c2ccc(-c3ccc4c(c3)OCO4)cc21 | 84* | 41* | -78 | 9 | · | 0
COc1ccc(C(=O)Nc2nc3c(s2)Cc2cc(OC)ccc2-3)cc1 | 6 | · | -5 | -3 | 12 | -1
N/C(=N\OC(=O)c1ccco1)c1cccc(Br)c1 | 56 | 50* | -60 | -7 | -1 | -6
COc1cc(CNC2CCCC2)cc(Cl)c1OCc1ccc(F)cc1 | 3 | · | -2 | 17 | -4 | -1
CC(=O)c1ccc(N2Cc3ccccc3C2=NC(=O)c2cccs2)cc1 | 94* | ? | -93 | 5 | 2 | -13
CCCn1nnc(NC(=O)c2ccc(-c3ccccc3)cc2)n1 | 92* | 29 | -93 | -5 | -2 | -3
Cc1cc(C2CCCCC2)n(O)c(=O)c1 | -77 | -23 | 78* | 109* | · | -10
COc1ccc(/C=C/c2cc(O)cc(OC3OC(CO)C(O)C(O)C3O)c2)cc1 (stereo unspecified) | 117* | 49* | -116 | -3 | · | -4
CCOC(=O)c1sc(NC(=O)c2cc3c(s2)CCC(C)C3)nc1C (stereo unspecified) | -71 | · | 72* | -6 | -8 | -3
SMILES | MITF TRPM1 HTS | Wnt bcat act | TRPM1 prom inh | PfHsp90 set2 | NSD2 HMT inh | Glyco luc inh
CN=c1scc(-c2ccccc2F)n1/N=C(\C)c1cccnc1 | 17 | 19 | -19 | 8 | 28 | -8
O=C(NCc1ccccc1)[C@@H]1CCCN1C(=O)[C@H]1CCCN1C(=O)c1cccc(F)c1 | · | 3 | · | · | · | ·
O=C(c1ccc(Cl)cc1)c1cnc(Nc2ccccc2Cl)s1 | 99* | · | -96 | 13 | 0 | -10
O=C(/C=C/c1ccc(Cl)cc1Cl)c1ccc[nH]1 | 43 | · | -49 | -4 | 1 | -1
OC(c1ccccc1)(c1ccccc1)C1CCN(CCCOc2ccncc2)CC1 | · | -3 | · | · | · | ·
COc1ccc(CNC(=S)NCc2ccc(OC(C)C)cc2)cc1 | -14 | -3 | 12 | 4 | -3 | 4
COc1ccc(-c2nnc(SCC(=O)N/N=C(\C)c3ccc(-c4ccccc4)cc3)n2-c2ccc(C)cc2)cc1 | · | · | · | · | 5 | ·
CCOc1cc(/C=N/Nc2nc3ccccc3[nH]2)cc(Br)c1OCC(=O)N(C)C | -14 | 0 | 15 | · | -3 | -3
Cc1ccc(NC(=O)NCc2ccco2)cc1[N+](=O)[O-] | · | 6 | · | · | 3 | ·
COc1ccc(-c2cc(COc3ccccc3)on2)cc1 | 79 | 21 | -77 | -2 | -3 | 0
C[C@H]1[C@@H]2C[C@@]3(O[C@H](c4ccc(C(F)(F)F)cc4)N=C3C[C@@H]1c1ccccc1)N(Cc1ccncc1)C2=O | · | -7 | · | · | · | ·
COc1ccc(C(CCNCc2ccc(F)cc2)c2ccc(F)cc2)cc1 (stereo unspecified) | -32 | -1 | 31 | 7 | 2 | -2
Cc1ccc(-c2nnn(CC(=O)Nc3ccc(S(=O)(=O)N4CCC(C)CC4)cc3)n2)cc1 | · | · | 12 | -31 | -1 | 21
O=C(OCCN1CCCCC1)c1ccccc1Cl | 8 | -2 | -5 | 2 | -2 | 0
O=C(Cn1cccn1)N1CCCC(N2CCN(c3cccc(C(F)(F)F)c3)CC2)C1 (stereo unspecified) | -11 | 1 | 10 | 8 | -4 | 1
CCN(CC)C1CC(=O)N(c2cccc(Cl)c2)C1=O (stereo unspecified) | 2 | 0 | 1 | 126* | 6 | 2
Cc1ccc(S/C=C\C(=O)c2ccccc2)cc1 | -4 | 56* | -3 | 6 | · | 47*
O=C(Nc1ccc2ccccc2n1)c1ccccc1Cl | 57 | 36* | -74 | 5 | -3 | -13
CCN1C(=O)N[C@H]2C[C@H](C(=O)N3CCCC3)[C@H](C)[C@H](c3ccccc3)C[C@H]21 | · | -2 | · | · | 1 | ·
Cc1cc(C)n(-c2nc(NCCN(C)C)c3c4c(sc3n2)CCCC4)n1 | · | 0 | 66* | 11 | · | -8
C(=NN1CCCCCC1)c1ccc2ccccc2n1 | -92 | -23 | 93* | 33 | 3 | -19
O=C1C=CC(=O)N1c1ccccc1N1C(=O)C=CC1=O | -94 | 0 | 94* | · | 6 | 1
O=C(CN1C(=O)NC2(CCCC2)C1=O)Oc1ccc2ccc(=O)oc2c1 | -11 | -3 | 10 | · | -3 | 0
